Results as given in PubChem BioAssay (NCATS).
Values joined by “and” are separate entries in the source; they are usually repeats but may differ in a detail not shown here. Identical values can stand only once. Results filed as inconclusive are left out. Active and inactive are the calls of the source. Unless noted, calls follow the shape of the dose curve; as a rule, active = well fitted curve in either direction with a large enough effect (not every such curve was filed as active); inconclusive = small, poorly fitted or top-dose-only effect, or another doubt; inactive = flat fitted curve, though single readings scatter.

Experiments:
[1] = Stat Signaling Pathway (AID 446); details: ME-180 (cervical carcinoma) SIE beta-lactamase reporter, IL-6 stimulated, 5 h;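 also: ME-180 cervical cancer cells given 40 pM IL-6 alongside compound; SIE-controlled beta-lactamase reporter measured as 460/530 nm FRET emission ratio; % is scaled to controls: 0 for no effect and ±100 for the full control effect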
In short: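 Emission at 460 and 530 nm (excitation 405 nm) reports SIE-controlled beta-lactamase in ME-180 cells. Cells received compound with 40 pM IL-6 for 5 hrs at 37 C; data scaled between 300 pM IL-6 and 125 nM JAK-inhibitor controls.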

[2] = molecular target: Glucocorticoid receptor (Homo sapiens) (UniProt P04150); experiment: GR-GFP Redistribution (AID 450;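 active = compounds whose dose series gives a full or clear partial fitted curve of increased nuclear translocation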; also: potency is read from the fitted curve at half-maximal effect); details: U2OS GR-GFP nuclear translocation, laser cytometry, 2 h
Sequence of Glucocorticoid receptor (Homo sapiens) (P04150 whole entry, looked up): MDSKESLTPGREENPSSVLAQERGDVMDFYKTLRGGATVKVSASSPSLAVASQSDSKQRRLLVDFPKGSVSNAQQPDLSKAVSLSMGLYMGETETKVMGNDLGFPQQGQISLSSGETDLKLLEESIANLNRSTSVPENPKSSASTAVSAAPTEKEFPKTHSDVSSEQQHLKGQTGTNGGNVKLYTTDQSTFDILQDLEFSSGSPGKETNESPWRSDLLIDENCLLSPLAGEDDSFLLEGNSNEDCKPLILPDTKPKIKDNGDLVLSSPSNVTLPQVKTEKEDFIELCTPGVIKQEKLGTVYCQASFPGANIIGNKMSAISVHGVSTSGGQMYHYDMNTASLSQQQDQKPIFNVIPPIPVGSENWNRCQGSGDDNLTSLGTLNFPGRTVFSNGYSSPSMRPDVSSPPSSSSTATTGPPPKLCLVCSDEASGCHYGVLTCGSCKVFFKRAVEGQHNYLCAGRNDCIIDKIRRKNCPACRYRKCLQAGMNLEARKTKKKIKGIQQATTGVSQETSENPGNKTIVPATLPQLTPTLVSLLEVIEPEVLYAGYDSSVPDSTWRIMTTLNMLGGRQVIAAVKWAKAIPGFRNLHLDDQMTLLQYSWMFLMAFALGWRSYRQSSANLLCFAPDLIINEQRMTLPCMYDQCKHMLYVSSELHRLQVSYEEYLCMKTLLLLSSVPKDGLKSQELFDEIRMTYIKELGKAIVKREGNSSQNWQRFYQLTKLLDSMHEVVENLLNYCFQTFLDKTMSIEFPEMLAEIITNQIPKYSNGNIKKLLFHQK

[3] = molecular target: Mitogen-activated protein kinase 10 (Mus musculus) (UniProt Q61831); experiment: JNK3 AlphaScreen Assay (AID 530); details: JNK3 lysate, c-Jun phosphorylation; series mostly up to 57.1 µM;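 also: kinase came from lysate of stimulated human HepG2 cells; signal reports phosphorylation of biotinylated GST-cJun 1-79 at Ser73 with 10 µM ATP; % is scaled to controls: 0 for no effect and ±100 for the full control effect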
In short: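 Kinase buffer: 20 mM Tris-HCl pH 7.6, 10 mM MgCl2, 1 mM DTT, 0.1 mM Na3VO4, 0.01% Tween-20; ATP 10 uM. Substrate biotin-GST-cJun(1-79), enzyme from activated HepG2 lysates. Detection by Ser73 phospho-antibody AlphaScreen.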

[4] = molecular target: 3',5'-cyclic-AMP phosphodiesterase 4B (Homo sapiens) (UniProt Q07343); experiment: qHTS Assay for Inhibitors of PDE-IV (AID 607; active = well fitted activation curve with a large enough effect in the main read-out, with a control signal flat, not every such curve was filed as active; also: % of control where 0% means no effect); details: HEK293 ACTOne CNG channel cells, membrane potential fluorescence; series mostly up to 22.9 µM
Sequence of 3',5'-cyclic-AMP phosphodiesterase 4B (Homo sapiens) (Q07343 whole entry, looked up): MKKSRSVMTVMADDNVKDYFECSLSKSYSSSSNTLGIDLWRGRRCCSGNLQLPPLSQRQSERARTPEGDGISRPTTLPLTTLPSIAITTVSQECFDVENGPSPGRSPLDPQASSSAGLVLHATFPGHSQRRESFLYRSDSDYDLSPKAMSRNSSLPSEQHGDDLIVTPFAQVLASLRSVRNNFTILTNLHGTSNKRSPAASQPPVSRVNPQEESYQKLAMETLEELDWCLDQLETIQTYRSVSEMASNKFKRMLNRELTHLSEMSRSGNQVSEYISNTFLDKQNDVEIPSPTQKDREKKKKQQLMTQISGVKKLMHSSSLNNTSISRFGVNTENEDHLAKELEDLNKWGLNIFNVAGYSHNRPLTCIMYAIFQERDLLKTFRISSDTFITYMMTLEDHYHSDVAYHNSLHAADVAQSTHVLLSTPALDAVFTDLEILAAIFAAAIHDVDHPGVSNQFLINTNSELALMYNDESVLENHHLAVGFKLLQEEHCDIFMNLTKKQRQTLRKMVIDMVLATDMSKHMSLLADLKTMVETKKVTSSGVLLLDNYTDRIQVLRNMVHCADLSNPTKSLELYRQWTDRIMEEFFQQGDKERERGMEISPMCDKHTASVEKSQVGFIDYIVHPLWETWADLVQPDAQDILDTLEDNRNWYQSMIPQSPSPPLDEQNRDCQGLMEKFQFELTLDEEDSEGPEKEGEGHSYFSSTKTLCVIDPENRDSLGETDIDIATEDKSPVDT
In short: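 The readout is membrane depolarisation from a cAMP-sensing CNG channel, detected with a potential dye at ex 535/em 590. Cells were HEK293-derived (endogenous PDE-IV) at 1000 cells/well, titrated up to 22.9 uM final.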

[5] = molecular target: Guanine nucleotide-binding protein G(i) subunit alpha-1 (Homo sapiens) (UniProt P63096); experiment: qHTS Assay for Inhibitors of RGS12 GoLoco Motif Activity (Green Fluorophore) (AID 879; active = well fitted curve in the direction sought with a large enough effect; an effect the other way counts as inactive or inconclusive;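 also: 0% = labeled peptide with Gαi1 and full inhibition = labeled peptide alone without protein; negative values mean loss of peptide binding seen as reduced polarization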); details: Galphai1/FITC-RGS12 GoLoco peptide, fluorescence polarization; series mostly up to 57.1 µM
Sequence of Guanine nucleotide-binding protein G(i) subunit alpha-1 (Homo sapiens) (P63096 whole entry, looked up): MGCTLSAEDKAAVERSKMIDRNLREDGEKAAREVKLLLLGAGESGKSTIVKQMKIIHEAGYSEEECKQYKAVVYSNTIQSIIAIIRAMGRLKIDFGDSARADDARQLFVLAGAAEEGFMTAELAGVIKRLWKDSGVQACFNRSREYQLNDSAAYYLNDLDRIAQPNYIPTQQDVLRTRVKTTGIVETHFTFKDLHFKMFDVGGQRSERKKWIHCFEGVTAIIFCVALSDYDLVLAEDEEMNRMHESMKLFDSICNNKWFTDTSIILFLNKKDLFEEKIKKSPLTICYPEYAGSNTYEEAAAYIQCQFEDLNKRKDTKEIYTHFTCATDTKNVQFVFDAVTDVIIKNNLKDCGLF
In short: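 A drop in FITC polarization marked displacement of the FITC-tagged RGS12 GoLoco peptide (10 nM) from Gαi1 (50 nM). Compounds were incubated 10 min at room temperature in Tris pH 7.5 buffer containing 150 mM NaCl, 0.1 mM GDP and 0.05% NP40; unlabeled peptide titration served as control.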

[6] = Cell Viability - SH-SY5Y (AID 544; active = well fitted curve in the direction sought with a large enough effect; an effect the other way counts as inactive or inconclusive;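 also: cells exposed to compound for 40 hours; nearly all actives have a fitted effect of over 55% in size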; also: potency is read from the fitted curve at half-maximal effect); details: SH-SY5Y neuroblastoma cell viability; series mostly up to 92.2 µM
In short: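 SH-SY5Y, 1500 cells/well, 5 hr pre-incubation 37 °C; cpd 40 hr 37 °C; CellTiter-Glo 20 min RT; luminescence (ATP) read. qHTS concentration-response, Hill fit → AC50. Tamoxifen, doxorubicin as positive controls.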

[7] = Cellular Toxicity (caspase-3) HepG2 (AID 654; active = well fitted curve in the direction sought with a large enough effect; an effect the other way counts as inactive or inconclusive;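 also: cells exposed to compound for 16 hours before reading; 0% = DMSO alone and 100% = caspase signal from 100 µM tamoxifen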); details: HepG2 caspase-3 activation, luminescence; series mostly up to 92.2 µM
In short: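 Luminescent Caspase-Glo 3/7 readout after 16 hr compound exposure of human hepatocellular carcinoma HepG2 cells at 37 °C; qHTS concentration-response, normalized DMSO = 0%, 100 uM tamoxifen = 100%; AC50 by standard Hill equation.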

[8] = Cellular Toxicity (caspase-3) Jurkat (AID 655; active = well fitted curve in the direction sought with a large enough effect; an effect the other way counts as inactive or inconclusive;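 also: cells exposed to compound for 16 h at 37 °C before reading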); details: Jurkat caspase-3 activation, luminescence; series mostly up to 92.2 µM
In short: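 Jurkat cells (5000/well) in complete medium exposed 16 h at 37 C; caspase-3/7 activity read by Caspase-Glo luminescence after 20 min at room temperature. Normalized to DMSO and 100 uM tamoxifen; AC50 from Hill fits.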

[9] = Cellular Toxicity (caspase-3) HUV-EC-C (AID 656; active = well fitted curve in the direction sought with a large enough effect; an effect the other way counts as inactive or inconclusive); details: HUV-EC-C cells, caspase-3 activation (apoptosis), vehicle = 0, 100 µM tamoxifen = 100%; series mostly up to 92.2 µM
In short: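 HUV-EC-C cells (1000/well) in complete medium, compound-treated 16 h at 37 °C; caspase-3/7 activity read by Caspase-Glo 3/7 luminescence. Normalized to DMSO (basal) and 100 uM tamoxifen (100%); AC50 from Hill-equation concentration-response fits.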

[10] = Cellular Toxicity (caspase-3) BJ (AID 658; active = well fitted curve in the direction sought with a large enough effect; an effect the other way counts as inactive or inconclusive); details: BJ fibroblasts, luminescence, normalized: DMSO 0%, staurosporine 100%; series mostly up to 91.7 µM
In short: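 Caspase-Glo 3/7 luminescence, read 1 hr after reagent at room temperature, in normal BJ fibroblasts exposed 16 hours at 37 °C. AC50 values from Hill-equation concentration-response, scaled between DMSO basal and 10 uM staurosporine as 100%.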

[11] = Cellular Toxicity (caspase-3) MRC-5 (AID 659; active = well fitted curve in the direction sought with a large enough effect; an effect the other way counts as inactive or inconclusive); details: MRC-5 cells, luminescence; Potency: caspase-3 activation; series mostly up to 91.7 µM
In short: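 Luminescent Caspase-Glo 3/7 read-out (1 h, room temperature) after a 16 h, 37 °C compound exposure of MRC-5 lung fibroblasts at 1500 cells/well. Concentration-response AC50 from Hill equation; 0% DMSO, 100% 10 uM staurosporine.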

[12] = Cellular Toxicity (caspase-3) Mesangial (AID 660; active = well fitted curve in the direction sought with a large enough effect; an effect the other way counts as inactive or inconclusive;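 also: cells exposed to compound for 16 h before the caspase read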); details: mesangial cells, normalized: DMSO 0%, 100 µM tamoxifen 100%; series mostly up to 91.7 µM
In short: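 Luminescent Caspase-Glo 3/7 readout (aminoluciferin substrate cleavage, 20 min RT) after 16 h compound exposure at 37 °C of normal human mesangial cells. Signal increase normalized between DMSO basal and 100 uM tamoxifen; Hill-equation AC50.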

[13] = Cellular Toxicity (caspase-3) H-4-II-E (AID 663; active = well fitted curve in the direction sought with a large enough effect; an effect the other way counts as inactive or inconclusive;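 also: cells exposed to compound for 16 hr before readout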); details: H-4-II-E rat hepatoma, scaled: DMSO 0%, 100 µM tamoxifen 100%; series mostly up to 92.2 µM
In short: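 Caspase 3/7 activation measured by luminescent aminoluciferin substrate cleavage after 16 hr compound treatment of H-4-II-E cells in complete medium. Increase normalized between DMSO (basal) and 100 uM tamoxifen (100%); Hill-equation AC50 from concentration-response.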

[14] = Cellular Toxicity (caspase-3) Hek293 (AID 664; active = well fitted curve in the direction sought with a large enough effect; an effect the other way counts as inactive or inconclusive;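 also: cells exposed to compound for 16 h at 37 °C before readout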); details: HEK293 caspase-3 activation, DMSO = 0%, 100 µM tamoxifen = 100%; series mostly up to 92.2 µM
In short: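 Luminescent Caspase-Glo 3/7 readout (aminoluciferin release) in HEK293 cells after 16 h compound treatment, 37 °C. Normalization: DMSO = basal, 100 uM tamoxifen = 100% stimulation. Concentration-response fitted with standard Hill equation for AC50.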

[15] = Cellular Toxicity (caspase-3) N2a (AID 665; active = well fitted curve in the direction sought with a large enough effect; an effect the other way counts as inactive or inconclusive;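 also: compound exposure lasted 16 h at 37 °C before readout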); details: N2a cells, luminescence, normalized: DMSO 0%, 10 µM staurosporine 100%; series mostly up to 92.2 µM
In short: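 Luminescent Caspase-Glo 3/7 readout in N2a mouse neuroblastoma cells after 16 h compound exposure at 37 °C. Signal scaled to DMSO (basal) and 10 uM staurosporine (100%). Concentration-response fitted with Hill equation for AC50.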

[16] = Cell Viability - HUV-EC-C (AID 542; active = well fitted curve in the direction sought with a large enough effect; an effect the other way counts as inactive or inconclusive;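 also: cells exposed to compound for 40 hours; % is scaled to controls: 0 for no effect and ±100 for the full control effect; nearly all actives have a fitted effect of over 35% in size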); details: HUV-EC-C endothelial cell viability, qHTS; series mostly up to 92.2 µM
In short: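 Luminescent ATP read-out (CellTiter-Glo, 20 min room temperature) after 40 hr compound treatment of HUV-EC-C cells at 37 °C. Concentration-response data fitted with the standard Hill equation to give AC50; tamoxifen and doxorubicin served as positive controls.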

[17] = Cell Viability - H-4-II-E (AID 543; active = well fitted curve in the direction sought with a large enough effect; an effect the other way counts as inactive or inconclusive;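 also: cells exposed to compound for 40 hours; % is scaled to controls: 0 for no effect and ±100 for the full control effect; nearly all actives have a fitted effect of over 35% in size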); details: H-4-II-E rat hepatoma viability; series mostly up to 92.2 µM
In short: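 qHTS, rat hepatoma H-4-II-E, 1500 cells/well; 40 hr compound exposure, 37 °C; CellTiter-Glo ATP luminescence after 20 min RT; AC50 by standard Hill fit.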

[18] = Cellular Toxicity (caspase-3) SHSY5Y (AID 657; active = well fitted curve in the direction sought with a large enough effect; an effect the other way counts as inactive or inconclusive); details: SH-SY5Y caspase-3 activation, DMSO zero, 10 µM staurosporine = 100%; series mostly up to 91.7 µM
In short: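 SH-SY5Y human neuroblastoma cells, 1500/well, exposed to compound for 16 hours at 37 °C in complete medium. Caspase-3/7 activity read by Caspase-Glo luminescence after 1 hr at room temperature, normalized to DMSO and 10 uM staurosporine; AC50 from Hill fit.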

[19] = Cellular Toxicity (caspase-3) NIH 3T3 (AID 666; active = well fitted curve in the direction sought with a large enough effect; an effect the other way counts as inactive or inconclusive;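 also: 0% = DMSO basal and 100% = 100 µM tamoxifen stimulation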); details: NIH 3T3 caspase-3 activation, apoptosis/toxicity, 0% DMSO, 100% is 100 µM tamoxifen; series mostly up to 92.2 µM
In short: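 NIH 3T3, 1000 cells/well, 5 hr settle then 16 hr compound at 37°C; Caspase-Glo 3/7, 20 min RT, luminescence. DMSO = basal, 100 uM tamoxifen = 100%. Hill-equation AC50, qHTS.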

CC(=O)c1ccc2c(c1)N(CCCN(C)C)c1ccccc1S2
inactive: activity, negative = inhibition ([1]; at 17.2 µM (top of the series)) -0.766% | Potency [2] > 20.6 µM | Potency [3] | outcome [4]

CC(COc1ccccc1)NC(C)C(O)c1ccc(O)cc1 (stereo not given)
inactive: activity, negative = inhibition ([1]; at 17.2 µM (top of the series)) 20.7% | Potency [2] > 20.6 µM

CNCCCC1c2ccccc2C=Cc2ccccc21
inactive: activity, negative = inhibition ([1]; at 17.2 µM (top of the series)) -10.4% and -15.8% | activity, negative = inhibition ([1]; at 38 µM (top of the series)) -9.63% | Potency [2] > 46 µM and > 20.6 µM | Potency [3] | outcome [4] | outcome [5]

COc1ccc(Cl)cc1C(=O)NCCc1ccc(S(=O)(=O)NC(=O)NC2CCCCC2)cc1
inactive: activity, negative = inhibition ([1]; at 17.2 µM (top of the series)) -3.96% and -3.07% | activity, negative = inhibition ([1]; at 38 µM (top of the series)) 4.48% | Potency [3] | outcome [4] | outcome [5]

N=c1c[n+](N2CCOCC2)[n-]o1
inactive: activity, negative = inhibition ([1]; at 17.2 µM (top of the series)) 4.68% | activity, negative = inhibition ([1]; at 38 µM (top of the series)) -10.2% | Potency [2] > 46 µM and > 20.6 µM | Potency [3] | outcome [4] | outcome [5]

COC(=O)C1=C(C)NC(C)=C(C(=O)OC)C1c1ccccc1[N+](=O)[O-]
inactive: activity, negative = inhibition ([1]; at 17.2 µM (top of the series)) -12.5% and -20.9% | activity, negative = inhibition ([1]; at 38 µM (top of the series)) -13.9% | Potency [2] > 46 µM and > 20.6 µM | Potency [3] | outcome [4] | Potency [7] | Potency [8] | outcome [9] | outcome [10] | Potency [11] | outcome [12] | outcome [13] | outcome [14] | outcome [15] | outcome [5]
active: Potency [6] 25.1 µM

CCCCN(CCCC)CCCOC(=O)c1ccc(N)cc1
inactive: activity, negative = inhibition ([1]; at 17.2 µM (top of the series)) -8.33% and 3.52% | Potency [2] > 20.6 µM | Potency [3]

CCCCOC(=O)c1ccc(O)cc1
inactive: activity, negative = inhibition ([1]; at 17.2 µM (top of the series)) -9.98% | Potency [2] > 20.6 µM | Potency [3] | Potency [16] | Potency [17] | Potency [6] | outcome [4] | Potency [7] | Potency [8] | outcome [9] | outcome [18] | outcome [10] | Potency [11] | outcome [12] | outcome [13] | outcome [14] | outcome [15] | outcome [19]
